An excerpt weighted towards active compounds, which were near 4% of everything screened.
RecA splice inh: blocks M. tuberculosis RecA intein splicing. P9WHJ3. cell-free RecA intein splicing, fluorescence. inhibition, % (test concentration not listed). actives 0.75% (n = 290,000). AID 2221; in the data active means inhibition above about 30%; inconclusive means no clear call, values can overlap the other calls;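 further: 0% = vehicle wells and 100% = reference inhibitor control wells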
Target sequence (P9WHJ3 whole entry, looked up, canonical isoform): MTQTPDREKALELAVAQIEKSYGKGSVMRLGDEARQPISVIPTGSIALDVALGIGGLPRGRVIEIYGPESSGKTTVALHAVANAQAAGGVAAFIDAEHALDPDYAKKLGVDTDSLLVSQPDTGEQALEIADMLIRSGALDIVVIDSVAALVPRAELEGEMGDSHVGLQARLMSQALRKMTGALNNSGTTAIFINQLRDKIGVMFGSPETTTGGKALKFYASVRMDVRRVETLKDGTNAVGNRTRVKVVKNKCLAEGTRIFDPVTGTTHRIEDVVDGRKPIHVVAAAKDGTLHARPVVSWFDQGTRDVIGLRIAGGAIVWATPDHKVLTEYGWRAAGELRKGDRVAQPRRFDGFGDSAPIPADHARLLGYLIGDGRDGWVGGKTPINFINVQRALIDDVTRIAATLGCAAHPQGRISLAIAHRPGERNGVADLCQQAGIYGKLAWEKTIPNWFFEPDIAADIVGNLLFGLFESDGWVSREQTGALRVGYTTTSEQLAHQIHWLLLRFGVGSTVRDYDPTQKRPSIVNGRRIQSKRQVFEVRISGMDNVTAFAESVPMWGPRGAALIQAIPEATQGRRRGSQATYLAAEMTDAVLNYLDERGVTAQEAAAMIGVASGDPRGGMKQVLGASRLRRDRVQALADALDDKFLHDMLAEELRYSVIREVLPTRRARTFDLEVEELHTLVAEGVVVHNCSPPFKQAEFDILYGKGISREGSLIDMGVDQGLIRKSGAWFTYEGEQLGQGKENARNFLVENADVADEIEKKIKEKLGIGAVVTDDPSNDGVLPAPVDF
Rv3671c inh: inhibitors of M. tuberculosis serine protease Rv3671c | inhibition, % at 5.96 µM | P9WHR9 | actives 0.048% (n = 320,000) | AID 2606; in the data active means inhibition above about 38%;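 further: extracellular domain of Rv3671c used as enzyme; 0% = enzyme with DMSO and 100% = no enzyme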
GDH-TPI inh: inhibits GDH-TPI coupling enzymes, artifact for Mtb FBA screen; GDH-TPI coupled enzyme counterscreen, NADH absorbance; inhibition, % at 4.8 µM; actives 1.2% (n = 360,000); in the data active means inhibition above about 30%;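 further: 0% = DMSO wells and 100% = wells lacking the enzyme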
Mtb FBA inh: Mtb fructose-bisphosphate aldolase inhibition; inhibition, % at 1 µM; P9WQA3; purified M. tuberculosis FBA, fluorescence read-out; actives 2.3% (n = 360,000); in the data active means inhibition above about 27%;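 further: 0% = vehicle and 100% = reference inhibitor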
UGM FP inh: blocks M. tuberculosis UGM enzyme; purified UGM, fluorescence polarization probe displacement; inhibition, % at 10 µM; actives 0.06% (n = 320,000); AID 504406; in the data active means inhibition above about 10%, passing the limit was not always enough; inconclusive means no clear call, values can overlap the other calls
Mtb bLac sens: beta-lactam sensitization of Mtb H37Rv | M. tuberculosis H37Rv growth with meropenem, percent inhibition | inhibition, % at 25 µM | actives 0.27% (n = 330,000);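 further: growth measured after seven days incubation then overnight dye step; 0% = bacteria only wells and 100% = bacteria with antibiotic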
GFP chromo cs: counter-screen: blocks GFP chromophore formation; actives 83% (n = 2,100); AID 434968; shares compounds with RecA splice inh; cell-free GFP chromophore formation, fluorescence; EC50, µM
Numbers without * were called inactive; u = inconclusive; x = no result given. Unless noted, how the calls were made is not given here.

SMILES | RecA splice inh | Rv3671c inh | GDH-TPI inh | Mtb FBA inh | UGM FP inh | Mtb bLac sens | GFP chromo cs
CCc1ccc2c(c1)C(NC(C)=O)C(=O)N2CCN1CCOCC1 (stereo unspecified) | 49* | 19 | 5 | 14 | 1 | 2 | >38
CN(C(=O)c1ccc(S(=O)(=O)N2CCCC2)cc1)C1CCS(=O)(=O)C1 (stereo unspecified) | 1 | 0 | -6 | 5 | 1 | -4 | x
CCN1CCCC1CNC(=O)Cn1nc(C)n2c(cc3cc(F)ccc32)c1=O (stereo unspecified) | -1 | 3 | 8 | 13 | 1 | -9 | x
CCOC(=O)C1=C(C)NC(C)=C(C(=O)OCC)C1C(=O)OCC(=O)NCc1ccc(F)cc1 | x | 4 | 9 | 7 | -1 | -2 | x
CC1=NN(c2ccccc2)C(=O)/C1=C/c1cccs1 | 85* | -177 | 16 | 1 | 1 | -10 | 6*
CS(=O)(=O)c1ncc(Cl)c(C(=O)Nc2ccc(OC(F)F)cc2)n1 | 79* | -1 | -1 | -6 | -1 | 100 | 11*
O=C(NC1CCCC1)C(c1ccc(F)cc1)N(Cc1ccc(F)cc1)C(=O)CCl (stereo unspecified) | 56* | -8 | 10 | 0 | 2 | -1 | 1.8*
COc1ccc(C(C(=O)NC2CCCCC2)N(C(=O)CCl)c2cccc(Cl)c2)cc1 (stereo unspecified) | 59* | -11 | 16 | -1 | 0 | 1 | u
CS(=O)(=O)c1ncc(Cl)c(C(=O)Nc2ccc(N3CCOCC3)cc2)n1 | 45* | -8 | 11 | -3 | -1 | 3 | 38*
O=C(NC1C(=O)NNC1c1ccccc1)c1ccccc1 (stereo unspecified) | 69* | -6 | -1 | -2 | -3 | 0 | 25*
O=C1CC(CC(=O)N/N=C/c2ccccc2[N+](=O)[O-])=NN1 | 90* | -67 | 8 | -4 | 0 | -1 | 7.3*
CC(C)c1ccc(NC(=O)C2Cc3c(-c4ccco4)ccnc3O2)cc1 (stereo unspecified) | x | x | 6 | -1 | x | x | x
Cc1cc(OCC(=O)NNC(=O)c2cccs2)ccc1Br | 2 | -3 | 0 | -3 | 1 | 0 | x
Cc1cc(=O)oc2c(C)c(OCC(=O)c3ccccc3)ccc12 | 1 | -2 | 3 | 0 | -1 | 2 | x
COc1ccc(N2CCN(c3oc(-c4ccccc4OC)nc3C#N)CC2)cc1 | x | 0 | 3 | 6 | -2 | 47 | x
CC1(C)CC(=O)C(C2(O)C(=O)NC(=O)NC2=O)=C(O)C1 | 95* | -131 | 12 | 2 | 2 | 8 | 2.5*
O=C(O)CC1NC(=S)N(c2ccccc2)C1=O (stereo unspecified) | 0 | 2 | 7 | 6 | -1 | 10 | x
O=C(O)c1ccccc1-c1ccccc1C(=O)Nc1ccc(-c2nc3cc(Cl)ccc3o2)cc1 | 36* | -19 | 30 | 25 | 0 | 56 | 17*
CCN(CC)S(=O)(=O)c1ccc(N2CCN(S(=O)(=O)c3ccccc3C#N)CC2)nc1 | 32* | 3 | 4 | 7 | x | -1 | >38
Clc1ccc(-n2nnnc2Sc2ncnc3sccc23)cc1 | 39* | -10 | 15 | 6 | 0 | 100 | 10*
COc1ccc(Br)c(Cn2c(C)c(C(=O)NCCC#N)sc2=O)c1 | x | x | 6 | 1 | x | x | x
O=C1/C(=C/c2ccc(F)cc2)SC(=S)N1CC(=O)N1CCCCC1c1cccnc1 (stereo unspecified) | 38* | -8 | 19 | -1 | -6 | 74 | >38
COc1ccc2nc(C)cc(Sc3nc4ccccc4s3)c2c1 | 38* | -13 | -4 | -1 | -1 | 11 | 24*
CCOC(=O)C1=C(C)OC(N)=C(C#N)C1c1c(C)nn(-c2ccc(C)cc2)c1Cl (stereo unspecified) | -2 | x | x | x | x | x | x
CN(C)c1ccc(C(CNC(=O)c2ccco2)N2CCCC2)cc1 (stereo unspecified) | 3 | -1 | 0 | 2 | 1 | 1 | x
SMILES | RecA splice inh | Rv3671c inh | GDH-TPI inh | Mtb FBA inh | UGM FP inh | Mtb bLac sens | GFP chromo cs
CC(=O)Nc1ccc(OC(=O)c2ccco2)cc1 | 33* | 9 | 12 | 3 | 0 | 1 | >38
COc1ccccc1N1C(=O)C2C(C(=O)c3ccccc3)=NN(c3ccc(C)cc3)C2C1=O (stereo unspecified) | -1 | -16 | 9 | -1 | 8 | -3 | x
C=CCn1cnc2c(nnn2Cc2ccc(F)cc2)c1=O | -7 | -2 | 0 | 3 | -1 | -8 | x
CCOC(=O)C1CCN(Cc2cc(C(C)C)c(O)c(C(C)C)c2)CC1 | 59* | -6 | 0 | -1 | 0 | -2 | >38
CC1=NN(c2ccc(Cl)cc2)C(=O)C1C(c1cccc(O)c1)c1c(C)[nH]n(-c2ccc(Cl)cc2)c1=O (stereo unspecified) | 88* | -18 | 6 | -1 | 0 | 0 | 2.3*
COc1ccccc1N(C)S(=O)(=O)c1ccc(C(=O)Nc2ccc(C)cc2C)cc1 | x | x | 13 | -2 | x | x | x
O=C(CSc1nc2ccccc2o1)Nc1nc2ccccc2s1 | 5 | -13 | -6 | 5 | 2 | 7 | x
NC(=O)COn1c(SCC(N)=O)nc2ccccc2c1=O | 1 | 10 | -7 | 1 | -1 | 6 | x
COc1ccc(-c2cc(=O)oc3c(C)c(OC(C)C(=O)Nc4ccc(CN5CCOCC5)cc4)ccc23)cc1 (stereo unspecified) | -1 | -34 | 6 | -2 | 1 | 97 | x
N#CC1=C(N)Oc2n[nH]c(-c3ccccc3)c2C1c1cccc(OC(=O)N2CCOCC2)c1 (stereo unspecified) | 68* | -5 | 17 | -4 | -1 | -2 | 10*
Oc1ccc(O)c(Cc2nc3ccccc3s2)c1 | 31* | -5 | 0 | 6 | 2 | -2 | >38
CC(=O)Nc1cc(OC(=O)c2ccco2)cc(OC(=O)c2ccco2)c1 | 54* | 13 | -7 | 1 | 1 | -1 | 7.4*
O=C(Oc1ccc(Br)cc1)C1CC(=O)N(c2ccc(F)cc2)C1 (stereo unspecified) | 37* | -2 | 3 | 2 | 2 | 7 | 35*
CCc1oc2ccccc2c1C(=O)c1cc(Br)c(O)c(Br)c1 | 26 | 1 | 18 | 20 | 4 | -3 | 18*
O=C(NC1CCCCC1)C(c1cccnc1)N(C(=O)CCl)c1ccccc1Cl (stereo unspecified) | 10 | 0 | 2 | 3 | 1 | 8 | x
O=C(CN(C(=O)CCC(=O)Nc1ccccn1)c1cccc(F)c1)NCc1ccco1 | -1 | -5 | -12 | -3 | 1 | -8 | x
CS(=O)(=O)c1ccc(C(=O)OCC(=O)NC23CC4CC(CC(C4)C2)C3)cc1[N+](=O)[O-] | 32* | -79 | -2 | -6 | 2 | -1 | >38
CSc1nnc(NC(=O)c2nc(S(=O)(=O)Cc3ccccc3F)ncc2Cl)s1 | 76* | -10 | 7 | -3 | 4 | 12 | 23*
CCN1CCN(c2c(Cl)cccc2NC(=O)c2ccc3c(c2)OCCO3)CC1 | 31* | 1 | -2 | 0 | 2 | -7 | >38
O=C(Nc1ccccc1N(C(=O)c1ccco1)S(=O)(=O)c1cccs1)c1ccco1 | 10 | 4 | 2 | -1 | 1 | -3 | 5.8*

Screening data deposited in PubChem by several laboratories.
